High-throughput results as filed in PubChem BioAssay.
CXXC DNA block – qHTS Fluorescence Polarization Assay for Inhibitors of MLL CXXC domain - DNA interaction; MLL-CXXC / FITC-HOXA9 DNA fluorescence polarization; Potency, µM (series often up to 115 µM), for inactives: at the highest dose activity change, negative = inhibition, most hits filed as inhibitors; actives 0.037% (n = 290,000); active = well fitted inhibition curve with a large enough effect in the polarisation, with a control signal flat, not every such curve was filed as active; inconclusive = small, poorly fitted or top-dose-only effect, or effect the other way, or a change in a side signal; inactive = no such curve, though single readings can be large or run the other way; the % refers to the polarisation; also: potency is read from the fitted curve at half-maximal effect
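Steps: dispense CXXC domain solution (7 uM) → pin compounds or unlabeled HOX-A9 DNA control → 5 min ambient → add FLSN-HOX-A9 solution (50 nM) → spin → 30 min ambient → fluorescence polarization. Tris pH 7.5/NaCl/DTT/BSA buffer.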
ERG-DNA inh – qHTS for Small Molecule Inhibitors of the ERG Ets/DNA interaction. fluorescence polarization, His-ERG Ets domain / labelled DNA. actives 0.028% (n = 370,000). Potency, µM (series often up to 76.9 µM), for inactives: top-dose FP activity, negative = inhibition, actives largely listed as inhibitors. Transcriptional regulator ERG (Homo sapiens), P11308; active = well fitted inhibition curve with a large enough effect in the polarisation, with a control signal flat; inconclusive = small, poorly fitted or top-dose-only effect, or effect the other way, or a change in a side signal; inactive = no such curve, though single readings can be large or run the other way; the % refers to the polarisation;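 also: polarization taken with two DNA probes labelled with fluorescein and Texas red; potency is read from the fitted curve at half-maximal effect; % of control where 0% means no effect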
Target sequence (P11308 whole entry, looked up, the tested form may be a part): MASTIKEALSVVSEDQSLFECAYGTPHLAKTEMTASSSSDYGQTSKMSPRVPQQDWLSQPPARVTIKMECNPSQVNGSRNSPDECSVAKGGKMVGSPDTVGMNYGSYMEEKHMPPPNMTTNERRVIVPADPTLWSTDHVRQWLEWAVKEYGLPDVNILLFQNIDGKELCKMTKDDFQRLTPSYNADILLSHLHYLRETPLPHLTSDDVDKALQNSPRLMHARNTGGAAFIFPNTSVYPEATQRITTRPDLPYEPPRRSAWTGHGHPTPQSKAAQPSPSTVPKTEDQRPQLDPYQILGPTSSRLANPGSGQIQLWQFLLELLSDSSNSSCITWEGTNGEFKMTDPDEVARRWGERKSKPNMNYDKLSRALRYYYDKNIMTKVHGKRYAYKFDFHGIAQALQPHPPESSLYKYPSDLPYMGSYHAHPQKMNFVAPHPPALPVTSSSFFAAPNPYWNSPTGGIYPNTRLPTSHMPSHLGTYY
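His-tagged ERG Ets domain (1 uM in the protein solution; 300mM KCl, 50mM Tris-HCl, 1mM EDTA, 1mM DTT, pH 7.5) received compound, then a probe mix of 5 nM fluorescein-DNA and 100nM Texas-615-DNA. Fluorescence polarization was read for both dyes.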
Menin MLL FP FL – qHTS Assay for Inhibitors Targeting the Menin-MLL Interaction in MLL Related Leukemias: Competition With Fluorescein Labeled MLL-derived Peptide. Fluorescence polarization, fluorescein-MLL peptide displacement from menin. FP activity change, % at 61.4 µM. 290,000 tested, under 10 active. AID 1766, 2009; active = well fitted curve in the direction sought with a large enough effect in the polarisation, not every such curve was filed as active; inconclusive = small, poorly fitted or top-dose-only effect, or effect the other way, or a change in a side signal; inactive = no such curve, though single readings can be large or run the other way; the % refers to the polarisation; also: % of control where 0% means no effect
Menin-MLL TR inh – qHTS Assay for Inhibitors Targeting the Menin-MLL Interaction in MLL Related Leukemias: Competition With Texas Red Labeled MLL-derived Mutant Peptide | Potency, µM (titrated, usually from 61.6 µM), inactives show at the highest dose FP activity change, negative = inhibition, actives largely listed as inhibitors | O00255 | Menin + Texas Red MLL mutant peptide, fluorescence polarization | actives 0.23% (n = 270,000); active = well fitted inhibition curve with a large enough effect in the polarisation, with a control signal flat, not every such curve was filed as active; inconclusive = small, poorly fitted or top-dose-only effect, or effect the other way, or a change in a side signal; inactive = no such curve, though single readings can be large or run the other way; the % refers to the polarisation; also: potency is read from the fitted curve at half-maximal effect; % of control where 0% means no effect
Mm-Cpn inhibitor – Inhibitors of TCP-1 ring complex (TRiC) of Methanococcus maripaludis (MmCpn): qHTS; Potency, µM (doses to about 76.9 µM), without a hit: top-dose activity, negative = inhibition, most hits filed as inhibitors; AID 504842, 2011; actives 0.031% (n = 330,000); Chaperonin Mm-Cpn (Methanococcus maripaludis); purified Mm-Cpn ATPase, ADP Transcreener TR-FRET; active = well fitted inhibition curve with a large enough effect; inconclusive = small, poorly fitted or top-dose-only effect; also: potency is read from the fitted curve at half-maximal effect; % is scaled to controls: 0 for no effect and ±100 for the full control effect; nearly all actives have a fitted effect of over 80% in size
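ATPase read-out: TR-FRET ADP immunoassay (anti-ADP Eu cryptate vs ADP-d2), ex 320 nm, em 590/665 nm; signal drops as ADP forms. Enzyme 25 nM, ATP 10 uM, 30 min at 37°C after 10 min compound preincubation.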
Numbers without * were called inactive; ! = not confirmed by another sample; [ ] = dose if it differs, or a comment. The sample as a whole holds a higher share of hits than the screen did.

How did NCC(=O)N[C@@H](CCCN=C(N)N)C(=O)NCC(=O)N[C@@H](CC(=O)O)C(=O)N[C@@H](CO)C(=O)N1CCC[C@H]1C(=O)O do in these assays?
Menin MLL FP FL: 1; Menin-MLL TR inh: 16%

How did CCCCCCCCCCCCCCCCOC[C@H](COP(=O)([O-])OCC[N+](C)(C)C)OC(=O)CCCCCCCC(=O)O do in these assays?
Menin MLL FP FL: -2; Menin-MLL TR inh: -8%

How did COc1cc(/C=N/NS(=O)(=O)c2ccc(C)c([N+](=O)[O-])c2)cc([N+](=O)[O-])c1O do in these assays?
CXXC DNA block: 8%; ERG-DNA inh: -4%; Menin MLL FP FL: -8; Menin-MLL TR inh: 25µM*; Mm-Cpn inhibitor: -4%

What do the screens show for `C=CCN1c2ccccc2[C@]23C[C@@H](C(=O)OC)N(S(=O)(=O)CCCC)C2=NC(C(=O)OC)=C(C(=O)OC)[C@H]13`?
Menin MLL FP FL: 0[11.7 µM]; Menin-MLL TR inh: -19%[11.7 µM]

What do the screens show for `O=C(NCc1ccc(Cl)cc1)c1cc(-c2cccs2)on1`?
CXXC DNA block: 6%; ERG-DNA inh: 0%; Menin MLL FP FL: 5; Menin-MLL TR inh: 28µM*; Mm-Cpn inhibitor: 0%

How did Nc1nc(-c2nn(Cc3ccccc3F)c3ncccc23)ncc1C1CC1 do in these assays?
Menin MLL FP FL: -5; Menin-MLL TR inh: -17%

How did CCC(=O)Nc1nc(-c2cc([N+](=O)[O-])cs2)cs1 do in these assays?
CXXC DNA block: 1%; ERG-DNA inh: 2%; Menin MLL FP FL: -1; Menin-MLL TR inh: inconclusive; Mm-Cpn inhibitor: 35µM*

Results for CCn1c(CSc2nnc(-c3ccncc3)n2C)nc2cc(C(=O)O)ccc21 ?
CXXC DNA block: -25%; ERG-DNA inh: 25µM*; Menin MLL FP FL: -16; Mm-Cpn inhibitor: -2%

What do the screens show for `COc1ccc(C2=Nn3c(nnc3-c3ccc(OC)cc3OC)SC2)c(OC)c1`?
Menin MLL FP FL: -6; Menin-MLL TR inh: inconclusive

What do the screens show for `CN(C)C(=O)CCSC(SCCC(=O)O)c1cccc(/C=C/c2ccc3ccc(Cl)cc3n2)c1` (stereo not drawn)?
CXXC DNA block: -4%; Menin MLL FP FL: 0; Menin-MLL TR inh: 40%

Results for O=C(CCC(=O)OCC(=O)c1ccc(-c2ccccc2)cc1)Nc1cccc(Cl)c1 ?
CXXC DNA block: 19%; ERG-DNA inh: 4%; Menin MLL FP FL: -1; Menin-MLL TR inh: 25µM*; Mm-Cpn inhibitor: -1%

What do the screens show for `Cc1c(S(=O)(=O)c2ccccn2)c(N)n(Cc2ccccc2)c1C`?
CXXC DNA block: -2%; ERG-DNA inh: -11%; Menin MLL FP FL: inconclusive; Mm-Cpn inhibitor: -3%

Results for COc1ccc(-c2c(-c3ccccc3OC)sc3ccccc23)cc1 ?
CXXC DNA block: -7%; ERG-DNA inh: -14%; Menin MLL FP FL: 8; Menin-MLL TR inh: 21%; Mm-Cpn inhibitor: 14µM*

How did O=C1C2C3c4ccccc4C(c4ccccc43)C2C(=O)N1c1nc(-c2ccccc2)cs1 (stereo not drawn) do in these assays?
CXXC DNA block: 24%; ERG-DNA inh: 8%; Menin MLL FP FL: 3; Menin-MLL TR inh: 11µM*; Mm-Cpn inhibitor: 1%

Results for C(C#CCCCCCCCCC[n+]1ccccc1)#CCCCCCCCCC[n+]1ccccc1 ?
CXXC DNA block: 15%; ERG-DNA inh: -4%; Menin MLL FP FL: -7; Menin-MLL TR inh: 32µM*; Mm-Cpn inhibitor: -1%

Results for O=C(Nc1cc(F)cc(F)c1)c1sc(Cl)nc1-c1ccccc1 ?
CXXC DNA block: 10%; ERG-DNA inh: 13%; Menin MLL FP FL: 10; Menin-MLL TR inh: 23%; Mm-Cpn inhibitor: 50µM*

What do the screens show for `CC[C@H](C)[C@H](NC(=O)[C@H](CCC(=O)O)NC(=O)CNC(=O)[C@@H](NC(=O)[C@@H]1CCCN1C(=O)[C@@H](NC(=O)[C@@H]1CCCN1C(=O)[C@@H]1CCCN1C(=O)[C@H](CC(N)=O)NC(=O)[C@H](CC(N)=O)NC(=O)[C@@H](NC(=O)[C@H](CCSC)NC(=O)[C@H](Cc1c[nH]c2ccccc12)NC(=O)CNC(=O)[C@@H](NC(=O)[C@H](CCC(N)=O)NC(=O)[C@@H](N)CCC(=O)O)[C@@H](C)CC)[C@@H](C)O)[C@@H](C)CC)C(C)C)C(=O)O`?
Menin MLL FP FL: -5; Menin-MLL TR inh: -11%

How did CCOc1ccc(/C=C/C2=Cc3c(sc(NC(=O)CSc4n[nH]c(N)n4)c3C#N)C(C)(C)C2)cc1 do in these assays?
CXXC DNA block: -23%; ERG-DNA inh: 4%; Menin MLL FP FL: inconclusive; Menin-MLL TR inh: 7.9µM*; Mm-Cpn inhibitor: -4%

What do the screens show for `O=C(CSc1nc2ccccc2s1)N1c2ccccc2Sc2ccc(Cl)cc21`?
CXXC DNA block: 23%; ERG-DNA inh: -1%; Menin MLL FP FL: -4; Menin-MLL TR inh: 20µM*; Mm-Cpn inhibitor: 0%

How did NS(=O)(=O)c1ccc(NC(=O)c2c(F)cccc2Cl)cc1 do in these assays?
CXXC DNA block: -2%; ERG-DNA inh: -1%; Menin MLL FP FL: 2; Mm-Cpn inhibitor: 1%

What do the screens show for `COc1ccc(C(=O)CCC(=O)Nc2ccccc2C)cc1`?
ERG-DNA inh: -2%

What do the screens show for `O=C(O)c1[nH]c2ccccc2c1C(c1ccccc1)c1c(C(=O)O)[nH]c2ccccc12`?
CXXC DNA block: 11%; ERG-DNA inh: 4%; Menin MLL FP FL: -1; Menin-MLL TR inh: inconclusive; Mm-Cpn inhibitor: 1%

How did CS[C@@H]1SC[C@H]2C(=O)N(C)C(C(C)C)C(=O)OC[C@@H](NC(=O)c3cnc4ccccc4n3)C(=O)N[C@@H](C)C(=O)N(C)[C@H]1C(=O)N(C)C(C(C)C)C(=O)OC[C@@H](NC(=O)c1cnc3ccccc3n1)C(=O)N[C@@H](C)C(=O)N2C (stereo partly drawn) do in these assays?
Menin MLL FP FL: 1; Menin-MLL TR inh: inconclusive

How did Cc1cc2c(N)cccc2nn1 do in these assays?
CXXC DNA block: 0%; ERG-DNA inh: 11µM*; Mm-Cpn inhibitor: -7%

What do the screens show for `CC(=O)O[C@]1(C(C)=O)CC[C@H]2[C@@H]3C[C@H](C)C4=CC(=O)CC[C@]4(C)[C@H]3CC[C@@]21C`?
CXXC DNA block: 13%; ERG-DNA inh: 25µM*!; Menin MLL FP FL: 3; Menin-MLL TR inh: -20%; Mm-Cpn inhibitor: 0%[15.4 µM]

Results for CCOC(=O)C1CCCN(C(=O)c2ccc3nc(-c4ccccc4)c(-c4ccccc4)nc3c2)C1 (stereo not drawn) ?
CXXC DNA block: 10%; ERG-DNA inh: 7%; Mm-Cpn inhibitor: 40µM*

What do the screens show for `COc1ccc2sc(-c3ccccc3OC)c(-c3ccc(O)cc3)c2c1`?
ERG-DNA inh: 6%; Mm-Cpn inhibitor: -28%

What do the screens show for `C/C=N\NC(=O)CNC(=O)CNC(=O)c1ccccc1`?
CXXC DNA block: 1%; ERG-DNA inh: 35µM*; Menin MLL FP FL: 0; Menin-MLL TR inh: 11%; Mm-Cpn inhibitor: 0%
